# HT1080 IDH1KD tx = qHTS for induction of synthetic lethality in tumor cells producing 2HG: qHTS for the HT-1080-IDH1KD cell line; HT-1080 IDH1 knockdown viability, ATP luminescence, 48 h; Potency, µM (series often up to 46.1 µM), without a hit: at the top dose activity, negative = toxicity, usual class: cytotoxic; 360,000 tested, 2% active; AID 686971, 2013;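 note: 0% = DMSO wells and -100% = cell-free medium wells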
#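 Using the IDH1-knockdown HT-1080 line run in the same batch and compound series as the NT line, viability after 48 h at 37 °C was determined by CellTiter-Glo luminescence and expressed as % activity.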
# MCF10A rerep = A quantitative high throughput screen for small molecules that induce DNA re-replication in MCF 10a normal breast cells; MCF 10A DNA re-replication, Hoechst nuclear intensity, 48 h; Potency, µM (highest dose often 46.1 µM), for the others: top-dose activity, positive = re-replication, usual class: activators; 350,000 tested, 2.9% active; AID 624296, 2012; note: % of control where 0% means no effect; nearly all actives have a fitted effect of over 50% in size
# KB-3-1 cytotox = qHTS assay for MDR1-selective chemotherapeutics: Primary screen using the parental adenocarcinoma cell KB-3-1. KB-3-1 viability, CellTiter-Glo ATP luminescence, 72 h. Potency, µM (highest dose often 46.1 µM), hits mostly cytotoxic. AID 1347075, 2019. 400,000 tested, 1.4% active; note: % is set by controls: 0 for no effect and ±100 for the full control effect; nearly all actives have a fitted effect of over 60% in size
#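 Here the drug-naive KB-3-1 line serves as comparator for MDR sub-line selectivity; cells received compound titrations, 72 h at 37 °C, then CellTiter-Glo readout.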
# KB-V1 cytotox = qHTS assay for MDR1-selective chemotherapeutics: Primary screen using the drug-selected MDR subline cells KB-V1; KB-V1 MDR cells viability, CellTiter-Glo, 72 h; Potency, µM (titrated, usually from 46.1 µM), most hits filed as cytotoxic; 400,000 tested, 3.4% active; note: % is set by controls: 0 for no effect and ±100 for the full control effect; nearly all actives have a fitted effect of over 60% in size
#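 In this primary screen, KB-V1 cells overexpressing P-gp are incubated with library compounds (lowest to highest concentration) for 72 h at 37 degrees C before a luminescent ATP viability read.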
# SW480 rereplic = A quantitative high throughput screen for small molecules that induce DNA re-replication in SW480 colon adenocarcinoma cells; SW480 DNA re-replication, Hoechst DNA content imaging, 48 h; AID 624297, 2012; 340,000 tested, 1.8% active; Potency, µM (highest dose often 46.1 µM), inactives show at the highest dose re-replication activation, actives largely listed as activators; note: % of control where 0% means no effect; nearly all actives have a fitted effect of over 55% in size
#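 Image-based read-out: total Hoechst fluorescence of nuclei (405 nm excitation, 500-530 nm emission), with hits raising the fraction of high-intensity nuclei. SW480 colon cells incubated 48 hr with compounds at 37 C.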
# HT1080NT lethal = qHTS for induction of synthetic lethality in tumor cells producing 2HG: qHTS for the HT-1080-NT fibrosarcoma cell line; Potency, µM (highest dose often 46.1 µM), without a hit: at the top dose activity, negative = less viability, actives largely listed as cytotoxic; 360,000 tested, 1.6% active; HT-1080-NT fibrosarcoma viability, CellTiter-Glo ATP luminescence, 48 h;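 note: NT is the 2HG producing partner of a matched IDH1 knockdown line; 0% = DMSO-treated cells and -100% = media-only wells without cells; nearly all actives have a fitted effect of over 55% in size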
#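 Read-out is CellTiter-Glo luminescence after 10 minutes at room temperature, following 48 hours' compound treatment of HT-1080-NT cells (750 cells/well, RPMI, 5% FBS, 37 degrees C).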
# * = called active by the depositor; i = inactive; ? = inconclusive; / = no result given; [ ] = remark or other dose. Sampled rows, rich in hits. Any-hit rate of the full collection: about 8%. Calls come from the whole dose curve; as a rule, active = well fitted curve in the direction sought with a large enough effect; inconclusive = small, poorly fitted or top-dose-only effect, or another doubt; inactive = no such curve, though single readings can be large; an effect the other way counts as inactive or inconclusive. Potency is the fitted concentration of half-maximal effect.
SMILES,HT1080 IDH1KD tx,MCF10A rerep,KB-3-1 cytotox,KB-V1 cytotox,SW480 rereplic,HT1080NT lethal
CC(NC(=O)CSc1n[nH]c(N)n1)c1ccccc1 (stereo not given),3%,-4%,i,?,-10%,3%
O=c1[nH]c(/C=C/c2ccccc2OC(F)F)nc2c1cnn2-c1ccccc1,?,15µM*,i,i,?,18µM*
C/C(=N\NC(=S)Nc1cccc(C)c1)c1cc2ccccc2o1,-20%,14µM*,i,i,13%,-26%
Cc1oc(-c2ccc(C(=O)NCCC(C)C)cc2)nc1CN1CCc2ccccc21,/,/,7.3µM*,?,/,/
CNc1c(Br)cc(C=O)cc1Br,/,/,i,i,/,/
COc1ccc(-n2c(-c3ccc(C)cc3)cc3c2CC(C)(C)CC3=O)cc1Cl,/,/,i,i,/,/
CCc1ccccc1NC(=O)c1c(NC(=O)c2ccccc2)sc2c1CCCC2,/,/,?,i,/,/
COc1cccc(N2C(=O)CSC23C(=O)N(CC(=O)Nc2cc(C)ccc2C)c2ccccc23)c1 (stereo not given),/,/,i,i,/,/
CC(C)(C)c1ccc(C(=O)NCC(c2cccs2)S(=O)(=O)c2cccs2)cc1 (stereo not given),/,/,i,i,/,/
COc1cc(CN(C(=O)COc2ccccc2)c2ccccn2)cc(OC)c1OC,/,/,i,i,/,/
COc1ccc(CNC(=O)C(c2ccc(C)cc2)N(Cc2cccs2)C(=O)c2ccc3c(c2)OCCO3)cc1 (stereo not given),13µM*,?,i,4.6µM*,?,?
CCOC(=O)C(=CNc1cc(Cl)c(-c2ccco2)c(Cl)c1)C(=O)OCC,-9%,16µM*,i,i,22%,?
CC(=O)Nc1ccc(SCC(=O)c2ccc(Br)s2)cc1,18µM*,?,i,i,4%,26µM*
COC(=O)c1ccc2nc(C)cc(Nc3ccccc3C)c2c1,-5%,4%,i,i,-5%,-16%
CCCCNC(=O)Cn1c(SCc2cccc(F)c2)nc2ccncc21,/,/,i,i,/,/
c1ccc(N2CCN(c3nc(NCc4ccco4)c4ccccc4n3)CC2)cc1,18µM*,?,?,12µM*,?,16µM*
COc1cc(N2CCCC2)c(OC)cc1/C=C(/C#N)c1cccc(F)c1,-1%,10%,?,16µM*,8%,-3%
O=C(/C=C/c1cccc(Cl)c1)c1ccc([N+](=O)[O-])o1,?,2.3µM*,?,i,1.5µM*,?
CCOCCCNC(=O)C1CCN(C(=O)c2cc3sccc3n2C)CC1,/,/,i,i,/,/
Cc1nc2nc(NCc3ccc(Cl)cc3)[nH]n2c(=O)c1Cc1ccccc1,/,/,i,i,/,/
Cc1c(Br)cnc2ccccc12,/,/,i,i,/,/
CN(C)CCN(C(=O)/C=C/c1cccs1)c1nc2c(F)cc(F)cc2s1,-100%,?,?,i,?,?
Cc1ccc(N(CC(=O)Nc2ccc(-c3nc4ccc(C)cc4s3)cc2)S(C)(=O)=O)cc1,-13%,16µM*,i,i,?,-28%
